Source: paper PMC11102866, “Nucleosome-bound NR5A2 structure reveals pioneer factor mechanism by DNA minor groove anchor competition”

B1: 132 (nucleosome)
DNA 1: ATCCTGGAGAATCCCGGTGCCGAGGCCGCTCAATTGGTCGTAGACAGCTCTAGCACCGCTTAAACGCACGTACGCGCTGTCCCCCGCGTTTTAACCGCCAAGGGGATTACTCCCTAGTCTCCAGGCACGTGTCATCAAGGCCAATCCTGTGAT
DNA 2: ATCACAGGATTGGCCTTGATGACACGTGCCTGGAGACTAGGGAGTAATCCCCTTGGCGGTTAAAACGCGGGGGACAGCGCGTACGTGCGTTTAAGCGGTGCTAGAGCTGTCTACGACCAATTGAGCGGCCTCGGCACCGGGATTCTCCAGGAT
modifications: reconstituted with mouse histones H2A, H2B, H3.3 and H4
B2: 137 (nucleosome)
DNA 1: ATCCTGGAGAATCCCGGTGCCGAGGCCGCTCAATTGGTCGTAGACAGCTCTAGCACCGCTTAAACGCACGTACGCGCTGTCCCCCGCGTTTTAACCGCCAAGGGGATTACTCCCTAGTCTCCAGGCACGTGTCAGATATTCAAGGCCAGTGAT
DNA 2: ATCACTGGCCTTGAATATCTGACACGTGCCTGGAGACTAGGGAGTAATCCCCTTGGCGGTTAAAACGCGGGGGACAGCGCGTACGTGCGTTTAAGCGGTGCTAGAGCTGTCTACGACCAATTGAGCGGCCTCGGCACCGGGATTCTCCAGGAT
modifications: reconstituted with mouse histones H2A, H2B, H3.3 and H4
B3: 138 (nucleosome)
DNA 1: ATCCTGGAGAATCCCGGTGCCGAGGCCGCTCAATTGGTCGTAGACAGCTCTAGCACCGCTTAAACGCACGTACGCGCTGTCCCCCGCGTTTTAACCGCCAAGGGGATTACTCCCTAGTCTCCAGGCACGTGTCAGATATATCAAGGCCATGAT
DNA 2: ATCATGGCCTTGATATATCTGACACGTGCCTGGAGACTAGGGAGTAATCCCCTTGGCGGTTAAAACGCGGGGGACAGCGCGTACGTGCGTTTAAGCGGTGCTAGAGCTGTCTACGACCAATTGAGCGGCCTCGGCACCGGGATTCTCCAGGAT
modifications: reconstituted with mouse histones H2A, H2B, H3.3 and H4
B4: 130 (nucleosome)
DNA 1: ATCCTGGAGAATCCCGGTGCCGAGGCCGCTCAATTGGTCGTAGACAGCTCTAGCACCGCTTAAACGCACGTACGCGCTGTCCCCCGCGTTTTAACCGCCAAGGGGATTACTCCCTAGTCTCCAGGCACGTGTTCAAGGCCAACATCCTGTGAT
DNA 2: ATCACAGGATGTTGGCCTTGAACACGTGCCTGGAGACTAGGGAGTAATCCCCTTGGCGGTTAAAACGCGGGGGACAGCGCGTACGTGCGTTTAAGCGGTGCTAGAGCTGTCTACGACCAATTGAGCGGCCTCGGCACCGGGATTCTCCAGGAT
modifications: reconstituted with mouse histones H2A, H2B, H3.3 and H4
B5: 131 (nucleosome)
DNA 1: ATCCTGGAGAATCCCGGTGCCGAGGCCGCTCAATTGGTCGTAGACAGCTCTAGCACCGCTTAAACGCACGTACGCGCTGTCCCCCGCGTTTTAACCGCCAAGGGGATTACTCCCTAGTCTCCAGGCACGTGTCTCAAGGCCACATCCTGTGAT
DNA 2: ATCACAGGATGTGGCCTTGAGACACGTGCCTGGAGACTAGGGAGTAATCCCCTTGGCGGTTAAAACGCGGGGGACAGCGCGTACGTGCGTTTAAGCGGTGCTAGAGCTGTCTACGACCAATTGAGCGGCCTCGGCACCGGGATTCTCCAGGAT
modifications: reconstituted with mouse histones H2A, H2B, H3.3 and H4
B6: 15 (nucleosome)
DNA 1: ATCCTGGAGAATCCCGGTCAAGGCCACGCTCAATTGGTCGTAGACAGCTCTAGCACCGCTTAAACGCACGTACGCGCTGTCCCCCGCGTTTTAACCGCCAAGGGGATTACTCCCTAGTCTCCAGGCACGTGTCAGATATATACATCCTGTGAT
DNA 2: ATCACAGGATGTATATATCTGACACGTGCCTGGAGACTAGGGAGTAATCCCCTTGGCGGTTAAAACGCGGGGGACAGCGCGTACGTGCGTTTAAGCGGTGCTAGAGCTGTCTACGACCAATTGAGCGTGGCCTTGACCGGGATTCTCCAGGAT
modifications: reconstituted with mouse histones H2A, H2B, H3.3 and H4
B7: 16 (nucleosome)
DNA 1: ATCCTGGAGAATCCCGGTTCAAGGCCAGCTCAATTGGTCGTAGACAGCTCTAGCACCGCTTAAACGCACGTACGCGCTGTCCCCCGCGTTTTAACCGCCAAGGGGATTACTCCCTAGTCTCCAGGCACGTGTCAGATATATACATCCTGTGAT
DNA 2: ATCACAGGATGTATATATCTGACACGTGCCTGGAGACTAGGGAGTAATCCCCTTGGCGGTTAAAACGCGGGGGACAGCGCGTACGTGCGTTTAAGCGGTGCTAGAGCTGTCTACGACCAATTGAGCTGGCCTTGAACCGGGATTCTCCAGGAT
modifications: reconstituted with mouse histones H2A, H2B, H3.3 and H4
B8: 134 (nucleosome)
DNA 1: ATCCTGGAGAATCCCGGTGCCGAGGCCGCTCAATTGGTCGTAGACAGCTCTAGCACCGCTTAAACGCACGTACGCGCTGTCCCCCGCGTTTTAACCGCCAAGGGGATTACTCCCTAGTCTCCAGGCACGTGTCAGATCAAGGCCACCTGTGAT
DNA 2: ATCACAGGTGGCCTTGATCTGACACGTGCCTGGAGACTAGGGAGTAATCCCCTTGGCGGTTAAAACGCGGGGGACAGCGCGTACGTGCGTTTAAGCGGTGCTAGAGCTGTCTACGACCAATTGAGCGGCCTCGGCACCGGGATTCTCCAGGAT
modifications: reconstituted with mouse histones H2A, H2B, H3.3 and H4
B9: 139 (nucleosome)
DNA 1: ATCCTGGAGAATCCCGGTGCCGAGGCCGCTCAATTGGTCGTAGACAGCTCTAGCACCGCTTAAACGCACGTACGCGCTGTCCCCCGCGTTTTAACCGCCAAGGGGATTACTCCCTAGTCTCCAGGCACGTGTCAGATATATTCAAGGCCAGAT
DNA 2: ATCTGGCCTTGAATATATCTGACACGTGCCTGGAGACTAGGGAGTAATCCCCTTGGCGGTTAAAACGCGGGGGACAGCGCGTACGTGCGTTTAAGCGGTGCTAGAGCTGTCTACGACCAATTGAGCGGCCTCGGCACCGGGATTCTCCAGGAT
modifications: reconstituted with mouse histones H2A, H2B, H3.3 and H4
B10: 135 (nucleosome)
DNA 1: ATCCTGGAGAATCCCGGTGCCGAGGCCGCTCAATTGGTCGTAGACAGCTCTAGCACCGCTTAAACGCACGTACGCGCTGTCCCCCGCGTTTTAACCGCCAAGGGGATTACTCCCTAGTCTCCAGGCACGTGTCAGATTCAAGGCCACTGTGAT
DNA 2: ATCACAGTGGCCTTGAATCTGACACGTGCCTGGAGACTAGGGAGTAATCCCCTTGGCGGTTAAAACGCGGGGGACAGCGCGTACGTGCGTTTAAGCGGTGCTAGAGCTGTCTACGACCAATTGAGCGGCCTCGGCACCGGGATTCTCCAGGAT
modifications: reconstituted with mouse histones H2A, H2B, H3.3 and H4
B11: 127 (nucleosome)
DNA 1: ATCCTGGAGAATCCCGGTGCCGAGGCCGCTCAATTGGTCGTAGACAGCTCTAGCACCGCTTAAACGCACGTACGCGCTGTCCCCCGCGTTTTAACCGCCAAGGGGATTACTCCCTAGTCTCCAGGCACGTCAAGGCCATATACATCCTGTGAT
DNA 2: ATCACAGGATGTATATGGCCTTGACGTGCCTGGAGACTAGGGAGTAATCCCCTTGGCGGTTAAAACGCGGGGGACAGCGCGTACGTGCGTTTAAGCGGTGCTAGAGCTGTCTACGACCAATTGAGCGGCCTCGGCACCGGGATTCTCCAGGAT
modifications: reconstituted with mouse histones H2A, H2B, H3.3 and H4
B12: 133 (nucleosome)
DNA 1: ATCCTGGAGAATCCCGGTGCCGAGGCCGCTCAATTGGTCGTAGACAGCTCTAGCACCGCTTAAACGCACGTACGCGCTGTCCCCCGCGTTTTAACCGCCAAGGGGATTACTCCCTAGTCTCCAGGCACGTGTCAGTCAAGGCCATCCTGTGAT
DNA 2: ATCACAGGATGGCCTTGACTGACACGTGCCTGGAGACTAGGGAGTAATCCCCTTGGCGGTTAAAACGCGGGGGACAGCGCGTACGTGCGTTTAAGCGGTGCTAGAGCTGTCTACGACCAATTGAGCGGCCTCGGCACCGGGATTCTCCAGGAT
modifications: reconstituted with mouse histones H2A, H2B, H3.3 and H4
B13: 129 (nucleosome)
DNA 1: ATCCTGGAGAATCCCGGTGCCGAGGCCGCTCAATTGGTCGTAGACAGCTCTAGCACCGCTTAAACGCACGTACGCGCTGTCCCCCGCGTTTTAACCGCCAAGGGGATTACTCCCTAGTCTCCAGGCACGTGTCAAGGCCATACATCCTGTGAT
DNA 2: ATCACAGGATGTATGGCCTTGACACGTGCCTGGAGACTAGGGAGTAATCCCCTTGGCGGTTAAAACGCGGGGGACAGCGCGTACGTGCGTTTAAGCGGTGCTAGAGCTGTCTACGACCAATTGAGCGGCCTCGGCACCGGGATTCTCCAGGAT
modifications: reconstituted with mouse histones H2A, H2B, H3.3 and H4
B14: 128 (nucleosome)
DNA 1: ATCCTGGAGAATCCCGGTGCCGAGGCCGCTCAATTGGTCGTAGACAGCTCTAGCACCGCTTAAACGCACGTACGCGCTGTCCCCCGCGTTTTAACCGCCAAGGGGATTACTCCCTAGTCTCCAGGCACGTTCAAGGCCAATACATCCTGTGAT
DNA 2: ATCACAGGATGTATTGGCCTTGAACGTGCCTGGAGACTAGGGAGTAATCCCCTTGGCGGTTAAAACGCGGGGGACAGCGCGTACGTGCGTTTAAGCGGTGCTAGAGCTGTCTACGACCAATTGAGCGGCCTCGGCACCGGGATTCTCCAGGAT
modifications: reconstituted with mouse histones H2A, H2B, H3.3 and H4
B15: 17 (nucleosome)
DNA 1: ATCCTGGAGAATCCCGGTGTCAAGGCCACTCAATTGGTCGTAGACAGCTCTAGCACCGCTTAAACGCACGTACGCGCTGTCCCCCGCGTTTTAACCGCCAAGGGGATTACTCCCTAGTCTCCAGGCACGTGTCAGATATATACATCCTGTGAT
DNA 2: ATCACAGGATGTATATATCTGACACGTGCCTGGAGACTAGGGAGTAATCCCCTTGGCGGTTAAAACGCGGGGGACAGCGCGTACGTGCGTTTAAGCGGTGCTAGAGCTGTCTACGACCAATTGAGTGGCCTTGACACCGGGATTCTCCAGGAT
modifications: reconstituted with mouse histones H2A, H2B, H3.3 and H4

What follows are binders tested against NR5A2 wild type;histone octamer (Homo sapiens;, UniProt O00482;C0HKE1;Q6ZWY9;P84244;P62806 1-541;2-130;2-126;2-136;2-103, |) (assay: SeEN-seq (EMSA of nucleosome library followed by sequencing); 0.8 uM human NR5A2; 20 mM Tris-HCl pH 7.5, 120 mM NaCl, 1 mM MgCl2, 10 uM ZnCl2, 1 mM DTT, 100 ug/ml BSA, room temperature, 30 min; 0.1 uM nucleosome library; high values mean tight binding).

| Binder | binding signal |
| --- | --- |
| B1 | 3.78 log2 enrichment (bound/unbound, relative to Widom 601) |
| B2 | 6.9 log2 enrichment (bound/unbound, relative to Widom 601) |
| B3 | 7.13 log2 enrichment (bound/unbound, relative to Widom 601) |
| B4 | 1.7 log2 enrichment (bound/unbound, relative to Widom 601) |
| B5 | 3.61 log2 enrichment (bound/unbound, relative to Widom 601) |
| B6 | 1.12 log2 enrichment (bound/unbound, relative to Widom 601) |
| B7 | 1.52 log2 enrichment (bound/unbound, relative to Widom 601) |
| B8 | 5.2 log2 enrichment (bound/unbound, relative to Widom 601) |
| B9 | 8.13 log2 enrichment (bound/unbound, relative to Widom 601) |
| B10 | 7.68 log2 enrichment (bound/unbound, relative to Widom 601) |
| B11 | 4.33 log2 enrichment (bound/unbound, relative to Widom 601) |
| B12 | 4.27 log2 enrichment (bound/unbound, relative to Widom 601) |
| B13 | 2.87 log2 enrichment (bound/unbound, relative to Widom 601) |
| B14 | 5.29 log2 enrichment (bound/unbound, relative to Widom 601) |
| B15 | 1.96 log2 enrichment (bound/unbound, relative to Widom 601) |

What follows are binders tested against mouse Nr5a2 wild type;histone octamer (Mus musculus;, UniProt P45448;C0HKE1;Q6ZWY9;P84244;P62806 1-560;2-130;2-126;2-136;2-103, |) (assay: SeEN-seq (EMSA of nucleosome library followed by sequencing); 1.2 uM mouse Nr5a2; 20 mM Tris-HCl pH 7.5, 120 mM NaCl, 1 mM MgCl2, 10 uM ZnCl2, 1 mM DTT, 100 ug/ml BSA, room temperature, 30 min; 0.1 uM nucleosome library; high values mean tight binding).

| Binder | binding signal |
| --- | --- |
| B1 | 3.09 log2 enrichment (bound/unbound, relative to Widom 601) |
| B2 | 5.78 log2 enrichment (bound/unbound, relative to Widom 601) |
| B3 | 5.66 log2 enrichment (bound/unbound, relative to Widom 601) |
| B4 | 1.35 log2 enrichment (bound/unbound, relative to Widom 601) |
| B5 | 3.22 log2 enrichment (bound/unbound, relative to Widom 601) |
| B6 | 1.33 log2 enrichment (bound/unbound, relative to Widom 601) |
| B7 | 1.81 log2 enrichment (bound/unbound, relative to Widom 601) |
| B8 | 3.67 log2 enrichment (bound/unbound, relative to Widom 601) |
| B9 | 5.56 log2 enrichment (bound/unbound, relative to Widom 601) |
| B10 | 5.73 log2 enrichment (bound/unbound, relative to Widom 601) |
| B11 | 3.32 log2 enrichment (bound/unbound, relative to Widom 601) |
| B12 | 3.65 log2 enrichment (bound/unbound, relative to Widom 601) |
| B13 | 2.23 log2 enrichment (bound/unbound, relative to Widom 601) |
| B14 | 4.1 log2 enrichment (bound/unbound, relative to Widom 601) |
| B15 | 1.98 log2 enrichment (bound/unbound, relative to Widom 601) |
